A selection: hits, their analogues and other compounds. The true share with any hit is near 10%.
PNC inhibitor: inhibitors of perinucleolar compartment assembly | PC3M PTB-GFP, PNC prevalence imaging, 16 h; stronger effect = lower value | AID 2417 | activity change (PNC), negative = inhibition, % at 10 µM | actives 3.1% (n = 140,000);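 active = readout at or below -70, meaning at least 70% loss of cells showing the perinucleolar compartment, a nuclear body marking cancer cells; inconclusive = readout between -30 and a set limit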;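 also: plate controls were DMSO wells for no effect and camptothecin positive control wells for full effect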
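PC3M cells stably expressing PTB-GFP, 750–1000 cells/well, treated 16 h at 37 °C with compound (23 nl of library stock), in duplicate. After paraformaldehyde fixation and Hoechst stain, imaged at 20x; PNC prevalence scored by image analysis.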
ALDH1A1 inh: inhibitors of human aldehyde dehydrogenase 1A1; actives 7.3% (n = 220,000); Potency, µM (highest dose often 75.3 µM), for the others: top-dose activity, negative = inhibition, actives largely listed as inhibitors; P00352; Purified ALDH1A1, NADH fluorescence, propionaldehyde substrate;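 also: potency is read from the fitted curve at half-maximal effect; plate controls were no enzyme wells and a reference inhibitor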
HPGD inh: blocks human HPGD enzyme activity; P15428; purified HPGD, NADH fluorescence kinetic, PGE2 substrate; Potency, µM, inactives show at the top dose activity change, negative = inhibition, most hits filed as inhibitors; actives 4.3% (n = 150,000); AID 894; also: potency is read from the fitted curve at half-maximal effect
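20 nM HPGD preincubated 15 min at room temperature with compound in 50 mM Tris-HCl pH 8, 0.01% Tween 20. Started with 1 mM NAD+ and 30 uM prostaglandin E2; NADH fluorescence (360/450 nm) read 5 times over 30-s intervals, last minus first.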
12-hLO inh: blocks human 12-lipoxygenase activity; purified 12-hLO, xylenol orange hydroperoxide absorbance; AID 1452; actives 0.12% (n = 150,000); Potency, µM (titrated, usually from 57.1 µM), for inactives: top-dose activity change, negative = inhibition, actives largely listed as inhibitors; P18054; active = well fitted inhibition curve with a large enough effect; inconclusive = small, poorly fitted or top-dose-only effect; also: potency is read from the fitted curve at half-maximal effect; nearly all actives have a fitted effect of over 55% in size
Target sequence (P18054 whole entry, looked up): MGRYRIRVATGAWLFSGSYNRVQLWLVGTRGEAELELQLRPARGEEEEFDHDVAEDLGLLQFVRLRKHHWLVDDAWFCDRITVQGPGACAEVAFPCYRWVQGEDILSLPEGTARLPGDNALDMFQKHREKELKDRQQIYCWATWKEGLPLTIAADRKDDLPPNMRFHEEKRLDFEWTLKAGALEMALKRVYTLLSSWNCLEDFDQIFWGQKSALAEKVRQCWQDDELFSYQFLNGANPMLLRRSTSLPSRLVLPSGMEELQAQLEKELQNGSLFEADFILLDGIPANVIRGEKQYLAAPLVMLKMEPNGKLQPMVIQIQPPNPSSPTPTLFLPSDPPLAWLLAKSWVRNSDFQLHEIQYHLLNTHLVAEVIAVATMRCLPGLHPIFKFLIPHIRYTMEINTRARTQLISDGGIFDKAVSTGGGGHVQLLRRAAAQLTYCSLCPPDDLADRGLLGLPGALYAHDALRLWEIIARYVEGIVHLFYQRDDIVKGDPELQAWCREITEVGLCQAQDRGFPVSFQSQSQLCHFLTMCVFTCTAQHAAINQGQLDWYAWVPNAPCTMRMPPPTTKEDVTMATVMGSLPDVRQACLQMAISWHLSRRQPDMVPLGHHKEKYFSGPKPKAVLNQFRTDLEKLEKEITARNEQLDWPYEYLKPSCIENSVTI
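Hydroperoxide output read as Fe(III)-xylenol orange absorbance, 573-to-405 nm ratio, after 30 min reaction with 40 uM arachidonic acid. Enzyme: 150 nM purified human 12hLO, 15 min compound preincubation; 25 mM Hepes pH 7.0, room temperature.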
Lamin A splicing: LMNA splicing modulation | HeLa LMNA splicing GFP/RFP minigene ratio, 48 h | Potency, µM (doses to about 46.1 µM), for inactives: at the top dose ratio change, negative = inhibition, actives largely listed as inhibitors | actives 0.01% (n = 200,000) | AID 1487; active = well fitted inhibition curve with a large enough effect in the signal ratio, with a control signal flat, not every such curve was filed as active; inconclusive = small, poorly fitted or top-dose-only effect, or effect the other way, or a change in a side signal; the % refers to the signal ratio; also: potency is read from the fitted curve at half-maximal effect
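S3 HeLa cells stably expressing lamin A-EGFP splicing minigene plus DsRed2, 600 cells/well, 48 h compound exposure at 37C. Laser-scanning cytometry; analysed as GFP (500-530 nm)/RFP (575-640 nm) total intensity ratio; 0.5% DMSO vehicle.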
Active calls of the source: *; u = inconclusive; x = no result given; ! = a repeat was not active; [ ] = remark or other dose. Unless noted, calls follow the shape of the dose curve; as a rule, active = well fitted inhibition curve with a large enough effect (not every such curve was filed as active); inconclusive = small, poorly fitted or top-dose-only effect, or another doubt; inactive = no such curve, though single readings can be large or run the other way. Unless noted, % is scaled to controls: 0 for no effect and ±100 for the full control effect.

SMILES | PNC inhibitor | ALDH1A1 inh | HPGD inh | 12-hLO inh | Lamin A splicing
Cn1cccc1C(=O)N1CCC2(CCCN(Cc3ccncc3)C2)CC1 | x | u | -10% | -2% | x
Clc1ccc(-c2ccc(C=Nc3ccc(N4CCOCC4)cc3)o2)c(Cl)c1 | x | -4% | x | x | -2%[9.22 µM]
Cc1cccc(NC(=O)c2nc(-c3ccccc3)n(-c3ccccc3)n2)c1C | 16 | 32µM* | -29% | 0% | -4%
CC1CCN(c2ccccc2NC(=O)c2ccc(F)cc2)CC1 | 42 | u | u | 0% | -14%
Cc1nc(-c2ccc(S(=O)(=O)NCc3ccc(OC(C)C)cc3)cc2)co1 | x | x | x | x | -6%[46 µM]
N#C/C(C(=O)c1ccccc1)=C1/SC=C(N)N1c1ccccc1 | 27 | 3.2µM* | 20µM* | -9% | 4%
Cc1nc(CSc2n[nH]c(=O)n2-c2ccccc2)cs1 | x | -4% | x | x | x
Cc1csc2ncc(C(=O)Nc3ccc4c(c3)OCCO4)c(=O)n12 | 35 | 8.9µM* | 99% | -3% | -8%
CCOCCCN1C(=O)CN(C2CCCCCC2)C(=O)C1c1ccc(OC(C)C)c(OC)c1 (stereo unspecified) | x | x | x | x | -5%[46 µM]
CC(C)COC(=O)NCCCOC(=O)Nc1ccccc1 | 4 | 22µM* | -11% | 8% | u
Cc1nc2cccc([N+](=O)[O-])c2n1CCCN(C)C | x | u | -1% | 2%[11.4 µM] | x
COc1ccccc1NS(=O)(=O)c1cc(NC(C)=O)ccc1N1CCCCC1 | x | 8.9µM* | x | x | -15%[46 µM]
O=C(Nc1nnc(Cc2ccc(Cl)cc2)s1)C1CCCO1 (stereo unspecified) | x | 14µM* | x | x | -2%[46 µM]
O=C1CCCC2[C@@H]3CCC[N@+]4([O-])CCC[C@H](CN12)C34 (stereo partly specified) | x | -3% | -4% | x | x
O=C(CN1C(=O)NC2(CCSC2)C1=O)N1CCN(c2ccc(F)cc2)CC1 (stereo unspecified) | -21 | 20µM* | -3% | -6% | 2%
O=C(CCNS(=O)(=O)c1cccc2nonc12)NC1CCCCCC1 | x | 25µM* | x | x | 17%[46 µM]
O=C(CSc1nc(-c2ccco2)cc(C(F)(F)F)n1)N1CCN(Cc2ccccc2)CC1 | 31 | 16µM* | u | -2% | -3%
CC(C)(C)NC(=O)COC(=O)c1ccccc1Nc1ccc(SC(F)F)cc1 | 11 | u | u | -5% | u
COc1ccc(N2CCN(C(=O)CSc3nnc4n3C(C)(C)Cc3ccccc3-4)CC2)cc1 | -80* | 22µM* | -14% | -2% | u
O=C(CN1CCOCC1)Nc1cc(C(F)(F)F)ccc1Cl | x | 14% | x | x | x
Cc1ccc(C2=[N+]([O-])C3(CCCCC/C3=N\O)N(O)C2(C)C)o1 (stereo unspecified) | -11 | 28µM* | -14% | -9% | -8%
CCCOc1cccc(C(=O)NC(=S)Nc2cccc(C(F)(F)F)c2)c1 | u | 18µM* | -18% | u | u
COc1cc2ccccc2cc1C(=O)N1CCN(c2nc3ccc(F)cc3s2)CC1 | x | x | x | x | -17%[46 µM]
C=C1c2cccc(O)c2C(O)=C2C(=O)[C@@]3(O)C(O)=C(C(N)=O)C(=O)[C@@H](N(C)C)[C@@H]3[C@@H](O)[C@H]12 | x | 6%[20.9 µM] | 10µM* | -7%[25.6 µM] | u
O=c1cc(C(F)(F)F)nc(-c2ccccc2)[nH]1 | u | 14% | 14µM* | 1% | 2%
SMILES | PNC inhibitor | ALDH1A1 inh | HPGD inh | 12-hLO inh | Lamin A splicing
C[N+](C)(N)Cc1nc(-c2ccc(Cl)cc2)no1 | x | -4%[13.5 µM] | -3% | -3%[11.4 µM] | x
COc1cc(NS(=O)(=O)c2ccc(NC(=S)NC(=O)c3sc4ccccc4c3Cl)cc2)ncn1 | u | 22µM* | -16% | -1% | -6%
O=c1[nH]c(-c2ccc(F)cc2)nc2c1sc(=S)n2-c1ccccc1 | u | u | -26% | 3% | u
COc1ccc(-c2n[nH]c(=S)n2C2CCCCC2)cc1 | u | u | 18µM* | -26% | u
CC(C)C(=O)c1cn(CC(=O)N2CCCc3ccccc32)c2ccccc12 | 64 | -8% | -10% | -3% | 7%
COC(=O)C1=C(C(=O)OC)N2C=CC=CC2(C)C(C(=O)OC)=C1C(=O)OC (stereo unspecified) | u | -7% | 35µM* | -20% | u
O=C(c1ccc(CNc2c(N3CCOCC3)c(=O)c2=O)cc1)N1CC=C(c2ccccc2)CC1 | -18 | -6% | 25µM* | -1% | -14%
O=C(CCCOc1ccccc1)NC(=S)Nc1ccccc1 | x | 10µM* | x | x | u
Cc1ccc(C(=O)NC(=S)Nc2cccc(NC(=O)c3ccccc3Cl)c2)cc1[N+](=O)[O-] | u | 13µM* | -13% | u | -5%
Cc1ccc(CNC(=O)CSc2ncc(S(=O)(=O)c3ccc(C)c(Cl)c3)c(=O)[nH]2)cc1 | x | x | x | x | 5%[46 µM]
Cc1c(N2C(=O)/C(=C3/C(=O)N(C)c4ccccc43)SC2=S)c(=O)n(-c2ccccc2)n1C | 119 | 0% | 7% | 0% | 1%
Cc1ccc(C(=O)Nc2ccccc2C(=O)OCc2cc(=O)n3nc(C4CC4)sc3n2)cc1 | x | x | x | x | 14%[46 µM]
O=C(Cc1ccccc1)Nc1ccccc1C(=O)Nc1ccccc1 | -120* | 11% | u | -2% | 9%
COc1cc(C2C(C#N)=C(N)Oc3cc(C)n(Cc4ccccn4)c(=O)c32)cc2c1OCO2 (stereo unspecified) | 5 | -1% | -25% | -5% | 17%
CCN(CC)c1ccc(C(=O)O)cc1 | 10 | -6% | -6% | 1% | -3%
N#C/C(=C\c1ccc([N+](=O)[O-])o1)C(=O)Nc1ccc(F)cc1 | x | 11µM* | x | x | u
Cc1cc(C(=O)OCC(=O)c2ccc3c(c2)OCCO3)c(C)o1 | u | u | 20µM* | -6% | 5%
COc1ccc(C(=O)Nc2nnc(SCc3cc(=O)n4cc(Cl)ccc4n3)s2)cc1 | x | x | x | x | 8%[46 µM]
O=C(c1ccccc1-c1nc(-c2ccc(F)cc2)no1)N1CCCC1 | -100* | u | -6% | -5% | u
CCc1nn(CCCC(=O)N2CCc3ccccc3C2)c(=O)c2cc3occc3n12 | 60 | u | 32µM* | -17% | 16%
COc1cccc(NS(=O)(=O)c2ccc(S(=O)(=O)N3CCOCC3)cc2)c1 | u | -11% | -5% | -4% | u
CC(=O)Nc1ccc(S(=O)(=O)N(c2cccnc2)S(=O)(=O)c2ccc(NC(C)=O)cc2)cc1 | -18 | -3% | 11µM* | -2% | -4%
Cc1onc(-c2c(Cl)cccc2Cl)c1NC(=O)NNc1ccccc1 | x | 5% | x | x | x
COc1ccc(C2=NCC(CSc3nnc(-c4ccc5c(c4)OCO5)o3)S2)cc1 (stereo unspecified) | 32 | -16% | 22µM* | -15% | u
COc1ccc(NC(=S)NC(=O)c2ccccc2Cl)cc1 | x | 13µM* | x | x | x
CCOC(=O)c1ccc2c(c1)nc(SCC(=O)c1cc3ccccc3o1)n2CC | -1 | u | -22% | 4% | -2%
Cc1cccc(CS(=O)(=O)c2nnc([C@H](Cc3ccccc3)NC(=O)OC(C)(C)C)o2)c1 | -1 | 22µM* | 14µM* | -7% | u

Screening results (PubChem)
